# Data: PubChem BioAssay (NCATS)
# Inconclusive results are not listed. Entries that show only a call come without a potency. Calls of active or inactive are those of the source. Unless noted, the call rests on the fitted dose curve; in most records, active means well fitted curve in the direction sought with a large enough effect; inconclusive means small, poorly fitted or top-dose-only effect, or another doubt; inactive means no such curve, though single readings can be large; an effect the other way counts as inactive or inconclusive.
# Experiments:
# [1] = Cell Viability - LYMP2-012 (AID 982);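 further: cellular ATP by luciferase luminescence where a drop means cytotoxicity; cells exposed to compound for one day before reading; nearly all actives have a fitted effect of over 55% in size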
# [2] = Cell Viability - LYMP2-014 (AID 983); further: nearly all actives have a fitted effect of over 50% in size
# Method in brief: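 Human lymphoblastoid cells (2500/well) were pre-incubated 5 hr at 37 C, then exposed to compounds in complete medium for 24 hr at 37 C. Intracellular ATP was read by CellTiter-Glo luminescence after 30 min at room temperature; AC50 from Hill fits.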
# [3] = Cell Viability - LYMP2-016 (AID 984); further: nearly all actives have a fitted effect of over 55% in size
# Method in brief: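 Human lymphoblastoid cells (LYMP2-016), 2500/well in complete medium, preincubated 5 hr at 37 C, then compound-treated 24 hr at 37 C. Intracellular ATP read by CellTiter-Glo luminescence after 30 min at room temperature; AC50 from Hill-equation concentration-response fits.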
# [4] = Cell Viability - LYMP2-018 (AID 985);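 further: compound exposure lasted 24 hr at 37 °C; nearly all actives have a fitted effect of over 50% in size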
# Method in brief: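 Human lymphoblastoid cells (2500/well) were pre-incubated 5 hr at 37 C, then exposed to compounds for 24 hr at 37 C in complete medium. Viability was read as intracellular ATP by CellTiter-Glo luminescence; AC50 values came from Hill-equation fits.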
# [5] = Cell Viability - LYMP2-020 (AID 986); further: nearly all actives have a fitted effect of over 55% in size
# Method in brief: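 Human lymphoblastoid cells, 2500/well, were pre-incubated 5 hr at 37 C, then exposed to compounds for 24 hr at 37 C in complete medium. Intracellular ATP was read by CellTiter-Glo luminescence, and AC50 was derived by Hill fitting of concentration-response data.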
# [6] = Cell Viability - LYMP2-022 (AID 987); further: nearly all actives have a fitted effect of over 55% in size
# Method in brief: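 Human lymphoblastoid cells, 2500/well, preincubated 5 hr at 37 C, then exposed to compounds over a concentration range for 24 hr at 37 C in complete medium. Viability read as intracellular ATP by CellTiter-Glo luminescence after 30 min at room temperature; AC50 from Hill fits.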
# [7] = Cell Viability - LYMP2-024 (AID 988); further: nearly all actives have a fitted effect of over 60% in size
# Method in brief: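 Human lymphoblastoid cells (2500/well) in complete medium were preincubated 5 hr at 37 C, then exposed to compounds for 24 hr at 37 C. Intracellular ATP was read by CellTiter-Glo luminescence; AC50 from Hill-equation fits of concentration-response data.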
# [8] = Cell Viability - LYMP2-026 (AID 989); further: nearly all actives have a fitted effect of over 50% in size
# Method in brief: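 Human lymphoblastoid cells (2500/well) in complete medium were preincubated 5 hr at 37 C, then exposed to compounds for 24 hr at 37 C. Cellular ATP was read by CellTiter-Glo luminescence; AC50 from Hill-equation fits of concentration-response data.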
# [9] = biological target: Alpha-galactosidase A (Homo sapiens) (UniProt P06280); experiment: Counterscreen for Glucocerebrosidase Inhibitors: qHTS Assay for Human alpha-Galactosidase at pH 4.5 (AID 992)
# Chain of Alpha-galactosidase A (Homo sapiens) (P06280 whole entry, looked up): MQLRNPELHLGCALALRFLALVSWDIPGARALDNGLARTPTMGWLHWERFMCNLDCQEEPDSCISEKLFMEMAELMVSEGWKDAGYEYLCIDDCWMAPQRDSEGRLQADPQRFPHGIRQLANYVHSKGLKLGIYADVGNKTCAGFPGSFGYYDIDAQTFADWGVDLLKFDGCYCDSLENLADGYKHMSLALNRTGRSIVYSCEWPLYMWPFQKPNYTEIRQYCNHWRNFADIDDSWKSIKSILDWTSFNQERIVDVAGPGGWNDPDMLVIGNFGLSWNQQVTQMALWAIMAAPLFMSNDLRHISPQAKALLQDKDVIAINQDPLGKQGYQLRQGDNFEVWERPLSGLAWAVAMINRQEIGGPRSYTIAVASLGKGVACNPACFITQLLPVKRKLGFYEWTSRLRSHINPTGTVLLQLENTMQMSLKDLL
# Method in brief: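 Human enzyme (2 nM) with 80 uM 4-methylumbelliferyl alpha-D-galactopyranoside in 50 mM citric acid, 0.005% Tween-20, pH 4.5, 20 min at room temperature. Compounds 0.7 nM–77 uM; fluorescence Ex 365/Em 440 after pH 10 stop; AC50 from Hill fits.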
# [10] = Cell Viability - LYMP1-002 - Assay at 24 hr (AID 993)
# Method in brief: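 Human lymphoblastoid LYMP1-002 cells, 2500/well in complete medium, were treated with compounds for 24 h at 37 C; intracellular ATP was read by CellTiter-Glo luminescence. AC50 values came from Hill-equation fits of qHTS concentration-response data.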
# [11] = Cell Viability - LYMP1-002 - Assay at 40 hr (AID 994); further: nearly all actives have a fitted effect of over 60% in size
# Method in brief: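 Human lymphoblastoid cells, 2500/well in complete medium, were preincubated 5 hr at 37 C, then exposed to compounds for 40 hr at 37 C. Intracellular ATP was read by CellTiter-Glo luminescence after 30 min at room temperature; AC50 from Hill-equation fits.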
# [12] = biological target: alpha-glucosidase (Oryza sativa, rice) (UniProt Q653V4); experiment: Counterscreen for Glucocerebrosidase Inhibitors: qHTS Assay for Rice alpha-Glucosidase at pH 5.0 (AID 997)
# Method in brief: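 Rice alpha-glucosidase (4 nM final) with 400 uM 4-methylumbelliferyl-alpha-D-glucopyranoside in citrate buffer pH 5.0, 20 min at room temperature, stopped at pH 10; fluorescence 365/440 nm, compounds 0.7 nM–77 uM, AC50 from Hill fits.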
# [13] = Validation of Assay for Modulators of Lamin A Splicing (AID 1459; active means well fitted curve in the direction sought with a large enough effect in the signal ratio; the % refers to the signal ratio;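 further: cells exposed to compound for two days before reading; ratio rise marks activators and ratio drop marks inhibitors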)
# Method in brief: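 S3 HeLa cells stably expressing a lamin A-EGFP splicing minigene and DsRed2 were seeded at 600 cells/well in Opti-MEM with 2% FBS, pin-dosed, and incubated 48 hrs at 37 °C, 5% CO2. Laser-scanning cytometry (488 nm) gave GFP/RFP total intensity ratio.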
# [14] = biological target: DNA repair nuclease/redox regulator APEX1 (Homo sapiens) (UniProt P27695); experiment: qHTS Validation Assay for Inhibitors of the Human Apurinic/apyrimidinic Endonuclease 1 (APE1) (AID 1705;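 further: TAMRA fluorescence gain over two minutes as APE1 cuts a quenched THF abasic duplex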)
# Chain of DNA repair nuclease/redox regulator APEX1 (Homo sapiens) (P27695 whole entry, looked up): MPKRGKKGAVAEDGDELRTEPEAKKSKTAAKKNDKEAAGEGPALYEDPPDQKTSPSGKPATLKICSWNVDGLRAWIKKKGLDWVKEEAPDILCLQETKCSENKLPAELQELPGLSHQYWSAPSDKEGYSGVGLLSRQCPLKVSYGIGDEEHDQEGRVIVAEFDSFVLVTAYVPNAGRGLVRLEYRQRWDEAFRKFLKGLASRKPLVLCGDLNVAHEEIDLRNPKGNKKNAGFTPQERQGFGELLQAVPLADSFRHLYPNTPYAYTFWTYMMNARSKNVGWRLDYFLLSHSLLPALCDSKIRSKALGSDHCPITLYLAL
# Method in brief: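 Human APE1 was preincubated with compound for 15 min at room temperature, then 50 nM (final) THF-abasic double-stranded DNA substrate bearing 5'-TAMRA and 3'-BHQ-2 was added. Incision-driven fluorescence rise (ex 525/em 598 nm) was read kinetically.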
# [15] = Counterscreen for APE1 Inhibitors: Fluorescent Dye Displacement Validation Assay (AID 1707)
# Method in brief: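 Thiazole Orange (250 nM) bound to 50 nM TAMRA-labelled dsDNA with tetrahydrofuran abasic site; displacement by DNA-binding compounds lowers fluorescence. Buffer 50 mM Tris-HCl pH 7.5, 50 mM NaCl, 2 mM MgCl2, 0.01% Tween-20; endpoint read at 480/540 nm.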
# [16] = qHTS for differential inhibitors of proliferation of Plasmodium falciparum line 7G8 (AID 1815);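 further: parasite growth measured after three days of incubation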; further: potency means the concentration at half of the fitted maximal effect
# [17] = qHTS for differential inhibitors of proliferation of Plasmodium falciparum line GB4 (AID 1816); conditions: Potency: Plasmodium falciparum GB4 proliferation inhibition;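 further: parasite growth measured after 72 h incubation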; further: potency means the concentration at half of the fitted maximal effect
# [18] = qHTS for differential inhibitors of proliferation of Plasmodium falciparum line 3D7 (AID 1876); further: potency means the concentration at half of the fitted maximal effect
# [19] = biological target: Endonuclease 4 (Escherichia coli (strain K12)) (UniProt P0A6C1); experiment: Counterscreen for APE1 Inhibitors: qHTS Validation Assay for Inhibitors of Endonuclease IV (AID 1708)
# Method in brief: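 2 nM enzyme was preincubated with compounds for 15 min at room temperature in 50 mM Tris-HCl pH 7.5, 50 mM NaCl, 2 mM MgCl2, 1 mM DTT, 0.01% Tween-20. 50 nM THF-abasic TAMRA/BHQ-2 duplex substrate started the reaction.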
# [20] = qHTS Assay for Lipid Storage Modulators (AID 1519; calls by dose curve); conditions: Drosophila S3 cells, BODIPY lipid droplet/cell ratio, laser cytometry, cells loaded with oleic acid; for activity change, negative = inhibition: at 57.5 µM (top of the series)
# Method in brief: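 Cells seeded at 5,000 per well were treated with compounds over a concentration series and loaded with oleic acid (400 uM, as added). Lipid droplet fluorescence (488 nm excitation, 500-530 nm channel) was read by laser-scanning cytometry and normalized to 20 uM Triacsin C.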
# [21] = measured here: cell count channel max response
# [22] = measured here: lipid channel max response
smiles,measurement,setting,value
CC(=O)C(C)=O,outcome,[1],inactive
same,outcome,[2],inactive
same,outcome,[3],inactive
same,outcome,[4],inactive
same,outcome,[5],inactive
same,outcome,[6],inactive
same,outcome,[7],inactive
same,outcome,[8],inactive
same,outcome,[9],inactive
same,outcome,[10],inactive
same,outcome,[11],inactive
same,outcome,[12],inactive
same,outcome,[13],inactive
same,Potency,[14],inactive
same,Potency,[15],inactive
same,Potency,[16],inactive
same,Potency,[17],inactive
same,Potency,[18],inactive
COc1cc(N)c(Cl)cc1C(=O)OCCN1CCCCC1,outcome,[9],inactive
same,outcome,[12],inactive
same,outcome,[13],inactive
same,Potency,[14],inactive
same,Potency,[15],inactive
same,Potency,[18],inactive
O=C1NC(=O)c2cc(Nc3ccccc3)c(Nc3ccccc3)cc21,outcome,[9],inactive
same,outcome,[13],inactive
same,Potency,[14],inactive
same,Potency,[15],inactive
same,Potency,[16],8.91 µM (active)
same,Potency,[17],10 µM (active)
same,Potency,[18],12.6 µM (active)
O=C(OCCN1CCOCC1)C1(c2ccccc2)CCCCC1,outcome,[9],inactive
same,outcome,[12],inactive
same,outcome,[13],inactive
same,Potency,[14],inactive
same,Potency,[15],inactive
same,Potency,[17],10 µM (active)
c1ccc2nc(C3=NCCN3)ccc2c1,outcome,[9],inactive
same,outcome,[12],inactive
same,outcome,[13],inactive
same,Potency,[14],inactive
same,Potency,[19],inactive
same,Potency,[16],inactive
same,Potency,[18],inactive
Cc1ccc2c(c1)C(N1CCN(C)CC1)=Nc1cccnc1N2,outcome,[9],inactive
same,outcome,[12],inactive
same,outcome,[13],inactive
same,Potency,[14],inactive
same,Potency,[15],inactive
CCCCCCN(CCCCCC)C(=O)Cc1c(-c2ccc(F)cc2)[nH]c2ccccc12,outcome,[9],inactive
same,outcome,[13],inactive
same,Potency,[14],inactive
same,Potency,[19],inactive
same,Potency,[16],5.01 µM (active)
same,Potency,[17],3.98 µM (active)
same,Potency,[18],5.01 µM (active)
O=S(=O)(c1cccc2c(Cl)cccc12)N1CCCNCC1,outcome,[9],inactive
same,outcome,[12],inactive
same,outcome,[13],inactive
same,Potency,[14],inactive
same,Potency,[15],inactive
same,Potency,[16],5.01 µM (active)
same,Potency,[17],3.16 µM (active)
same,Potency,[18],14.1 µM (active)
Cn1ccnc1,outcome,[9],inactive
same,outcome,[12],inactive
same,outcome,[13],inactive
same,Potency,[14],inactive
same,Potency,[16],inactive
same,Potency,[17],inactive
same,Potency,[18],inactive
O=c1ccn([C@@H]2O[C@H](COP(=O)(O)OP(=O)(O)O)[C@@H](O)[C@H]2O)c(=O)[nH]1,"activity change, negative = inhibition",[20],1.87% (inactive)
same,max response,[20]; [21],-6.87%
same,max response,[20]; [22],-4.31%
same,Potency,[14],inactive
same,Potency,[15],inactive
same,Potency,[19],inactive
same,Potency,[16],inactive
same,Potency,[17],inactive
CC1CNCCN1S(=O)(=O)c1cccc2cnccc12 (configuration not stated),"activity change, negative = inhibition",[20],-0.941% (inactive)
same,max response,[20]; [21],3.07%
same,max response,[20]; [22],3.63%
same,Potency,[14],inactive
same,Potency,[15],inactive
same,Potency,[19],inactive
same,Potency,[17],12.6 µM (active)
same,Potency,[18],inactive
Cc1cccc(C(=O)NCN2CCN(c3ccccc3C#N)CC2)c1,outcome,[9],inactive
same,outcome,[12],inactive
same,"activity change, negative = inhibition",[20],0.112% (inactive)
same,max response,[20]; [21],-23.9%
same,max response,[20]; [22],-22.6%
same,Potency,[14],inactive
same,Potency,[15],inactive
same,Potency,[19],inactive
same,Potency,[16],inactive
same,Potency,[18],inactive
